The source of these data is PubChem BioAssay (NCI).

The structures appear in SMILES notation. This is part of a sample that, as a whole, favours compounds with a hit. Of some 83,000 tested, about 20% had one in any assay.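 Note: values are percent growth. 100 is the growth of untreated cells, values between 100 and 0 indicate rising inhibition; between -100 and 0 indicates cell death.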 Values without a mark were called inactive. Calls of active or inactive are those of the source. How the source made its calls: active means growth percent below 10; inactive means the rest.

For this test, the system named is HL-60(TB) leukemia. Kind of test: NCI-60 one-dose screen, 48 h (100 = growth as untreated, 0 = no growth, -100 = all killed). The conditions noted are these: 10 µM unless noted.
On to `COc1c(C(C)=O)c(OCCCCOc2c(C(C)=O)c(OC)c3ccoc3c2OC)c(OC)c2occc12`, for which the growth was 57.4%.

For `CNC(=O)c1c(NC(=O)c2ccc(C(C)(C)C)cc2)sc2c1CCC(=O)C2`, the growth is -13.2% (active).

With `Cc1cc(O)cc2c1[C@H]1CC[C@]3(C)[C@@H](O)CC[C@H]3[C@@H]1C=C2`, the growth is 70.6%.

As for `O=C(Nc1nc2cccc(-c3ccc(CN4CCS(=O)(=O)CC4)cc3)n2n1)C1CC1`, the growth was 66.4%.

Turning to `O=C(Nc1ccc(Br)cc1)C1=NCCCCN1`, the growth was 98%.

Consider `COc1cc(NS(=O)(=O)c2ccc(N)cc2)ncn1`, for which the growth was 105%.

For the compound `COc1ccc([C@@H]2[C@@H](Cl)C(=O)N2c2cc(OC)c(OC)c(OC)c2)cc1C`, the growth was -30.3% (active).

For the compound `Nc1c(C(=O)Nc2cccc(C(F)(F)F)c2)sc2nc3c(cc12)C(O)CCC3` (stereo not drawn), the growth is -0.216% (active).

On to `COc1ccc2c(c1)c(-c1nc(-c3cn(C)c4ncccc34)cs1)cn2CCO`, for which the growth is 82.4%.

With `NC(=O)c1c(NC(=O)c2ccc(C(F)(F)F)cc2Cl)sc2c1CCC(=O)C2`, the growth was -12.9% (active).

Consider `Clc1cccc(Cl)c1Nc1ccc2nnc(-c3ccncc3)n2n1`, for which the growth is 88.7%.

Turning to `COc1cccc(NC(=O)c2sc3nc(C)c(C(C)=O)cc3c2N)c1`, the growth is 6.61% (active).

Regarding `CSc1nn(-c2ccccc2)c2ncnc(Oc3ccccc3)c12`, the growth is 109%.

In the case of `CCCCCCCCCCCCCCNCc1ccccc1`, the growth is 51.9%.

As to `CC/C=C\C[C@H]1C/C=C2/C(=O)C=C[C@H]2C/C=C\CCCC(=O)O1`, the growth was 7.94% (active).

As to `CCC1(c2ccccc2)Oc2ccccc2-n2c(C#N)c3ccccc3c2C1=O` (stereo not drawn), the growth was 92.8%.

`O=c1[nH]c(CN2CCN(c3cccc(Cl)c3)CC2)nc2cc(Cl)ccc12`: the growth was 116%.

Regarding `CN(C)CCCNCc1ccc(-c2ccc(F)c(Cl)c2)o1`, the growth is -4.95% (active).

`c1cc(-c2ccc3c(c2)OCO3)n2nccc2n1`: the growth was 98.4%.

In the case of `Cc1ccc(C)n1-c1ccsc1C(=O)NNC(=O)CCl`, the growth was 104%.

As to `N#Cc1ccc(Oc2ccc3ccc(=O)oc3c2)cc1`, the growth was 82.7%.

Take `CC(=O)c1cnc2ccc(-c3cc(Cl)c(O)c(Cl)c3)nc2c1NC1CCC(CN(C)C)CC1` (stereo not drawn): the growth is -14.8% [2.5 µM] (active).

As to `CC1CCC2(OC1)OC1CC3C4CC=C5CC(O)CCC5(C)C4CCC3(C)C1C2C` (stereo not drawn), the growth is 91.9%.
